# Where “and” joins values, the source holds several entries; their conditions need not be identical. Equal values may be shown once. Compounds without any hit were thinned out: in the full panel of roughly 83,000, 20% have a hit.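 Single-dose data. Exposure time 48 hours. Values below 10 considered active.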 A number with no mark means an inactive call. Calls of active or inactive are those of the source.
# Test system: MDA-MB-468 breast
# Assay: NCI-60 one-dose screen, 48 h (100 = growth as untreated, 0 = no growth, -100 = all killed)
# Conditions: 10 µM unless noted
row,SMILES,growth
1,CN1/C(=C/C=C/c2n(Cc3ccc4ccccc4c3)c(Cl)c(Cl)[n+]2Cc2ccc3ccccc3c2)Oc2ccccc21,-56.7% (active)
2,[2H]C([2H])([2H])Oc1ccc(/C=C/C(=O)/C=C(O)/C=C/c2ccc(OC([2H])([2H])[2H])c(OC([2H])([2H])[2H])c2)cc1OC([2H])([2H])[2H],1.44% (active)
3,C=C(C)[C@@H]1CC[C@]2(C=O)CC[C@]3(C)[C@H](CC[C@@H]4[C@@]5(C)C/C(=C/c6cccnc6)C(=O)C(C)(C)[C@@H]5CC[C@]43C)[C@@H]12,80.4%
4,Cn1nccc1Nc1nccc(-c2ccn([C@H](CO)c3ccc(Cl)c(F)c3)c(=O)c2)n1,129%
5,CC[C@H](CO)Nc1ccc2ncc(C#Cc3cncc(C(=O)Nc4ccc(CN5CCN(C)CC5)c(C(F)(F)F)c4)c3)n2n1,-67.8% (active)
6,O=C(Oc1cccnc1)c1ccsc1Nc1ccnc(C(F)(F)F)c1,17%
7,CCCOC(=O)c1ccc2c(c1)[N+](=O)C(C(=O)c1ccccc1)=C(C(F)(F)F)[N+]2=O,-81.4% (active)
8,OCCN(CCO)c1ccc2ccccc2c1,107%
9,COc1cc([C@@H](CCO)C[C@H](C)c2ccc3ccccc3c2)cc(OC)c1OC,17.2%
10,O=C(NNc1nccc(Nc2ccc(S(=O)(=O)Nc3ccncc3)cc2)n1)c1ccccc1,116%
11,O=c1cc(-c2ccccc2)oc2cc(OCc3cn(Cc4ccc(F)cc4)nn3)cc(O)c12,53.9% [100 µM]
12,CCNCCNc1cc(-c2cccc(C(F)(F)F)c2)c(C#N)c2nc3ccccc3n12,-84.3% (active)
13,CCOC(=O)c1ccc(NCCC(=O)O)cc1,95.5%
14,Cc1nn2c(-c3nc4cc(Cl)c(Cl)cc4[nH]3)c(-c3ccc(F)cc3)nc2s1,8.3% (active)
15,COc1cccc(C(=O)NNc2nc(Cl)nc(Cl)n2)c1,102%
16,COc1cc(C(=O)Nc2ccc(-c3nc4ccccc4[nH]3)cc2)cc(OC)c1OC,6.62% (active)
17,O=C(Nc1ccc(-n2cc(-c3ccncc3)c(-c3ccc(Cl)c(O)c3)n2)cc1)N1CCOCC1,112%
18,O=C(CCN1CCCC1)Nc1ccc2c(NCc3ccc(F)cc3)c3ccccc3nc2c1,-46.1% (active)
19,CC(=O)/C(=C/c1cccc(Cl)c1)C(=O)c1ccccc1,99.2%
20,COc1ccccc1Cn1cc2c(c1-c1ccccc1)CCc1cnoc1-2,10.9%

row,SMILES,growth
1,CN1CCN(Cc2ccc(NC(=O)c3cncc(C#Cc4cnc5ccc(OC6CCOCC6)nn45)c3)cc2C(F)(F)F)CC1,-62.5% (active)
2,COc1ccc(C(=O)c2sc3nc(-c4ccccc4OC)ccc3c2N)cc1OC,66.9%
3,CCOC(=O)C/C(C)=N\O,98.2%
4,CN1CCN(c2ccc(Nc3nc(NCCCNS(=O)(=O)c4ccc(C(F)(F)F)cc4)c4sccc4n3)cc2)CC1,-80.9% (active)
5,Cc1cc(=O)[nH]c(NN=C2CCCC2)n1,116%
6,N#CCCN(NC(=O)OCc1ccccc1)C(=O)OCc1ccccc1,116%
7,O=C(CN1N=C(c2ccc(F)cc2)CCC1=O)Nc1nccs1,94.6%
8,Cn1cc(-c2nc(-c3c[nH]c4c(Cl)nccc34)cs2)c2ccccc21,8.74% (active)
9,O=C(/C=C/c1ccc(Cl)cc1)c1ccc(Cl)cc1,88.3%
10,CN(C)c1ccc(C(=N)c2ccc(N(C)C)cc2)cc1,-45.5% (active) and -18.9% (active)
11,Cn1ncc2c(=O)nc3c(-c4ccccc4)n[nH]n3c21,101%
12,CCN1CCN(c2cc(C(=O)Nc3nc4ccc(Oc5ccnc(C(=O)NC)c5)cc4s3)cc(C(F)(F)F)c2)CC1,43.3%
13,CCCCOC(=O)c1c(C)[nH]c(/C=C2\N=C(c3ccc[nH]3)C=C2OC)c1C,-58.2% (active)
14,O=C(CSc1nc2c(n1Nc1ccccc1)-c1ccccc1SC2)Nc1nc(-c2ccc(Cl)cc2)cs1,59.1%
15,CN(C)N=Nc1nn(C(=O)Nc2ccc(Cc3ccccc3)cc2)c2ccccc12,69.2%
16,Cc1cc(C)c(O)c(CNCCCCCCNCc2cc(C)cc(C)c2O)c1,-72.2% (active)
17,Cc1nc(NN)c([N+](=O)[O-])c(NN)n1,122%
18,Cn1cccc1/C=C1/SC(=S)N(CCc2ccc(O)cc2)C1=O,10.3%
19,CCOC(=O)C(CCC1=NC(C)(C)CC(C)O1)C(=O)OCC (stereo not given),70.5%
20,Cc1nc2ccc(Nc3nc(N4CCOCC4)nc(N4CCN(C)CC4)n3)cc2n1Cc1ccccc1,66.8%
